Source: PubChem BioAssay AID492947 (National Center for Advancing Translational Sciences (NCATS), 2010)
Out of some 330,000 compounds screened, about 80 (0.02%) were called active. Where a call stands in place of a potency, no number is given. The sample holds actives, similar compounds and a random draw of the others, so the mix is not that of the screen. The call rests on the fitted dose curve; in most records, active means well fitted activation curve with a large enough effect; inconclusive means small, poorly fitted or top-dose-only effect; inactive means flat fitted curve, though single readings scatter.

biological target: Beta-2 adrenergic receptor (Homo sapiens) (UniProt P07550); experiment: qHTS assay of beta-arrestin-biased ligands of beta2-adrenergic receptor; conditions: beta-arrestin recruitment to beta2AR, cell-based reporter; series mostly up to 46.1 µM; further: nearly all actives have a fitted effect of over 65% in size
Text: NIH Molecular Libraries Probe Production Network [MLPCN]
NIH Chemical Genomics Center [NCGC]
PI: Bryan Roth and Bob Lefkowitz
The concept of biased agonism is an emerging concept of molecular pharmacology which proposes that seven transmembrane receptors (7TMRs) or G protein-coupled receptors (GPCRs), exist in multiple signaling conformations and complexes and that ligands (either agonists or antagonists) can induce signaling biased responses for distinct signal transduction cascades.
Furthermore, accumulating evidence over the last decade has drawn attention to a novel function of beta-arrestins as signal transducers that scaffold various signaling molecules upon activation of 7TMRs. […] This beta-arrestin-biased signaling presumably leads to distinct physiological outcomes from those by G protein activation.
Additionally, the active receptor conformations which […] on this beta-arrestin signaling are likely different from those activating G protein signaling
The goal of this screening project will be to discover and optimize novel beta-arrestin-biased ligands for beta2-AR signaling. A luminescent cell-based assay for beta2-AR-mediated agonism, known as the Tango assay, has been validated in which ligand binding of a recombinant beta2-AR and subsequent recruitment of a recombinant beta-arrestin lead to the release of the transcriptional activator tTA, which upregulates transcription of a tTA-responsive luciferase gene. […] Compounds were screened as a concentration-titration series that ranged from 46 microM to 0.6 nM.
NCGC Assay Protocol Summary:
Tango cells were dispensed into white, solid, tissue-culture-treated 1536-well plates at 1500 cells/well in DMEM, containing 1% fetal bovine serum (FBS). Then, 23 nL of compounds or DMSO were delivered to each well using a pin tool. Plates were incubated at 37 degrees C, 5% CO2 for 18 hr. Then 2.5 uL luminescent substrate mix (in-house prepared: 150 mM Tris-Cl, pH 7.6, 3 mM MgCl2, 1% Triton X-100, 5 mM DTT, 0.5 mM CoA, 0.15 mM ATP, 0.44 mM D-luciferin, final concentrations) was added to each well. Plates were then incubated for 15 minutes at room temperature, and subsequently measured on a ViewLux plate reader for luminescent signal using a clear filter with a 10 second exposure and 2x binning. The %Activity was determined from the corrected luminescence values.
Concentration-response curves were fitted to the signals arising from the resulting luminescence. The concentration-effect curves were then classified based on curve quality (r2), response magnitude and degree of measured activity, and compounds were subsequently categorized based on their curve class.
Keywords: biased agonism, beta2-AR, beta-arrestin, GPCR, 7TMR, Tango, luminescence, MLSMR, MLPCN, NIH Roadmap, qHTS, NCGC
Potency means the concentration at half of the fitted maximal effect.

Sequence of Beta-2 adrenergic receptor (Homo sapiens) (P07550 whole entry, looked up): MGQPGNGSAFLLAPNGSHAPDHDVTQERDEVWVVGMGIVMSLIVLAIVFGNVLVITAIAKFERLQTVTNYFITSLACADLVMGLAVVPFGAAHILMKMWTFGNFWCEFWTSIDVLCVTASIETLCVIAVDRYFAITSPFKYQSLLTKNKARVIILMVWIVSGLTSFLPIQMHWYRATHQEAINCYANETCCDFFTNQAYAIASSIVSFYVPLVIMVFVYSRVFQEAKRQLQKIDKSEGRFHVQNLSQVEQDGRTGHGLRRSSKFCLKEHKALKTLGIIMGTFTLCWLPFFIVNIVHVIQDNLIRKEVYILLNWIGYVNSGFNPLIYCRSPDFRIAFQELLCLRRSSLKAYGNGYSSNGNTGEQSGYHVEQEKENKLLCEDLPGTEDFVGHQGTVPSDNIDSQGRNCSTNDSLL

Structure (SMILES)	Potency
O=S(=O)(Cc1ccccc1)c1nc2ccccc2n1Cc1ccccn1	inactive
Oc1ccc(N=Cc2sc3ccccc3c2Cl)cc1	13 µM (active)
Cc1nn(-c2ccccc2)c(NC(=O)c2cccs2)c(-c2ccc(Cl)cc2)c1=O	inactive
CCN(Cc1ccccc1)C(=O)CSc1nc(C)cc2c1C(=O)OC2	inactive
CCc1ccc2oc(=O)cc(CN3CCCCC3C)c2c1 (centres undefined)	inactive
Cn1cc(CCC(=O)NC2CC2)c2ccccc21	inactive
CC(C)[C@H](NC(=O)c1ccc(F)cc1)C(=O)OCC(=O)NC(=O)c1cccn1C	inactive
CCN(C(=O)COC(=O)c1c(NC(C)=O)sc(C)c1C)C1CCS(=O)(=O)C1 (centres undefined)	inactive
CCCOc1ccc(Cc2c(Cl)nc(SC)nc2NC)cc1	inactive
Cc1ccc(S(=O)(=O)N(C)CC(=O)NCCc2c[nH]c3ccccc23)cc1	inactive
COc1ccc(CC(NC(C)=O)C(=O)NC2CCN(C(=O)C3CC3)CC2)cc1OC (centres undefined)	inactive
O=C(Cn1cncn1)N/N=C/c1c2ccccc2cc2ccccc12	inactive
COc1ccc(Cl)cc1S(=O)(=O)N1CCC(O)(c2ccc(Cl)cc2)CC1	inactive
CCc1cccc(C)c1NC(=O)COC(=O)CC1CCCC1	inactive
CCOC(=O)CC1COCCN1C(=O)c1cc(COc2ccc(F)c(F)c2)on1 (centres undefined)	inactive
CC(C)CCNC(=O)CN(C(=O)Cn1nnc(-c2ccc(F)cc2)n1)C1CCCC1	inactive
CC1CCN(c2oc(-c3ccccc3F)nc2C#N)CC1	inactive
CC1CCCC(NC(=O)c2cc(-c3ccncc3)nc3ccccc23)C1C (centres undefined)	inactive
Cc1ccc(C2(C)NC(=O)N(CC(=O)N3CC(=O)Nc4ccccc43)C2=O)cc1 (centres undefined)	inactive
Cn1c(SCC(=O)N2CCCC2)nnc1-c1cccs1	inactive
Cc1csc2ncc(C(=O)N(Cc3ccccc3)c3ccccn3)c(=O)n12	inactive
CC1(C)O[C@H]2CC(=O)OCC23[C@H]2CC[C@@]4(C)[C@H](c5ccoc5)OC(=O)[C@H]5O[C@]54[C@]2(C)C(=O)C[C@@H]13 (some centres undefined)	inactive
COc1ccc(C(=O)N(CCN2CCOCC2)CC(=O)NC2CCCC2)cc1OC	inactive
COc1ccccc1N1CC(C(=O)Nc2nnc(SCC(=O)NC(C)C)s2)CC1=O (centres undefined)	inactive
O=C(Nc1cc(-c2nn(CC(=O)N3CCCCC3)c(=O)c3ccccc23)ccc1N1CCOCC1)c1ccc(Cl)cc1	inactive
CC1CCCCC1NC(=O)c1cc(=O)[nH]c2ccccc12 (centres undefined)	inactive
CCc1ccc(-c2nc(SCC(=O)NC3CCCC3)n[nH]2)cc1	inactive
CC(C)C(c1nnnn1C(C)(C)C)N1CCN(Cc2cccnc2)CC1 (centres undefined)	inactive
CC1(C)CC(=O)C(C=NCc2cccnc2)=C(O)C1	inactive
